Compound activity as filed in PubChem BioAssay.
HT1080NT lethal = kills 2HG-producing HT-1080-NT fibrosarcoma cells. Potency, µM (top dose mostly 46.1 µM), for the others: at the highest dose activity, negative = less viability, usual class: cytotoxic. HT-1080-NT fibrosarcoma viability, CellTiter-Glo ATP luminescence, 48 h. 360,000 tested, 1.6% active. AID 686970;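 note: NT is the 2HG producing partner of a matched IDH1 knockdown line; 0% = DMSO-treated cells and -100% = media-only wells without cells; nearly all actives have a fitted effect of over 55% in size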
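Viability by CellTiter-Glo luminescence after 48 h compound exposure at 37C of HT-1080-NT cells (750/well, RPMI, 5% FBS). % activity scaled between DMSO wells and medium-only wells, then curve-fitted and categorized by curve class.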
HT1080 IDH1KD tx = kills HT-1080 cells with IDH1 knockdown; HT-1080 IDH1 knockdown viability, ATP luminescence, 48 h; Potency, µM (titrated, usually from 46.1 µM), for the others: top-dose activity, negative = toxicity, most hits filed as cytotoxic; 360,000 tested, 2% active; AID 686971;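 note: 0% = DMSO wells and -100% = cell-free medium wells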
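Knockdown cells (IDH1KD HT-1080) received compounds 2 h after plating at 750 cells/well and were kept 48 h at 37 °C in 5% FBS RPMI. A CellTiter-Glo luminescence read gave % activity for curve fitting.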
ATXN viability = viability counter-screen for ATXN expression inhibitors; S2 cells (HEK-293 line with an ATXN2-luciferase reporter) viability, CellTiter-Fluor protease fluorescence, 24 h; Potency, µM (highest dose often 56.7 µM), actives largely listed as cytotoxic; 400,000 tested, 0.49% active; note: nearly all actives have a fitted effect of over 40% in size
KB-3-1 cytotox = kills parental KB-3-1 adenocarcinoma cells | KB-3-1 viability, CellTiter-Glo ATP luminescence, 72 h | Potency, µM (doses to about 46.1 µM), hits mostly cytotoxic | 400,000 tested, 1.4% active; note: % is set by controls: 0 for no effect and ±100 for the full control effect; nearly all actives have a fitted effect of over 60% in size
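Using CellTiter-Glo luminescence, growth of non-resistant KB-3-1 adenocarcinoma cells is assessed 72 h after pin-tool compound addition at 37 °C. Normalized responses across the concentration series yield fitted curves.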
KB-V1 MDR tox = KB-V1 MDR subline cytotoxicity; 400,000 tested, 3.4% active; KB-V1 MDR cells viability, CellTiter-Glo, 72 h; Potency, µM (series often up to 46.1 µM), most hits filed as cytotoxic; note: % is set by controls: 0 for no effect and ±100 for the full control effect; nearly all actives have a fitted effect of over 60% in size
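Drug-selected KB-V1 cells, grown in DMEM lacking phenol red with 10% FBS, receive compound titrations; after three days at 37 degrees C, surviving cell ATP is quantified by CellTiter-Glo luminescence and responses normalized and curve-fitted.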
ATXN2 expr inh = ATXN2 expression inhibition. AID 1745845. HEK-293 ATXN2-luciferase reporter, luminescence, 24 h. 360,000 tested, 0.72% active. Potency, µM (top dose mostly 57 µM), without a hit: at the highest dose activity change, negative = inhibition, usual class: inhibitors; note: % is set by controls: 0 for no effect and ±100 for the full control effect; nearly all actives have a fitted effect of over 55% in size
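ATXN2-luciferase reporter cells (luciferase flanked by upstream and downstream ATXN2 gene portions) were treated 24 h at 37 °C with compounds at up to 57 uM. SteadyGlo luminescence gave expression; GF-AFC fluorescence gave viability.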
An asterisk follows results filed as active; i = inactive; ? = inconclusive; / = no result shown; ! = repeats disagree; [ ] = remark or other dose. An excerpt weighted towards active compounds, which were near 6.2% of everything screened. Calls come from the whole dose curve; as a rule, active = well fitted curve in the direction sought with a large enough effect; inconclusive = small, poorly fitted or top-dose-only effect, or another doubt; inactive = no such curve, though single readings can be large; an effect the other way counts as inactive or inconclusive. Potency is the fitted concentration of half-maximal effect.

SMILES	HT1080NT lethal	HT1080 IDH1KD tx	ATXN viability	KB-3-1 cytotox	KB-V1 MDR tox	ATXN2 expr inh
CCc1cc2c(=O)c(-c3cnn(-c4ccccc4)c3)c(C)oc2cc1OCC(=O)Nc1ccc(F)c(F)c1	7%	13%	i	i	?	-5%
COc1ccc(NS(=O)(=O)c2cc(C(=O)O)ccc2C)cc1	-26%	2%[9.24 µM]	i	i	i	1%
O=C(O)/C=C/C(=O)Nc1ccc(Oc2ccccc2)cc1	-1%	1%	i	i	i	-21%
N#Cc1ccccc1NC(=O)C1SC(=Nc2ccccc2)C(C(=O)Nc2ccc(Cl)cc2)=C1N (centres undefined)	-22%	-5%	i	5.2µM*	6.5µM*	?
COc1cccc(C(C(=O)NC2CCCC2)N(C(=O)c2ccco2)c2ccccc2F)c1OC (centres undefined)	-6%	0%	i	i	?	1%
CCOc1ccccc1C(=O)NC1(C(F)(F)F)C(=O)Nc2c1c(=O)[nH]c(=O)n2-c1ccccc1 (centres undefined)	/	/	i	i	?	13%
CCC(=O)N1CCN(c2ccc(Cl)cc2NC(=O)c2ccc3c(c2)OCCO3)CC1	-1%	-10%	i	i	5.2µM*	-15%
O=C(Nc1cccc(O)c1)c1ccc([N+](=O)[O-])cc1Cl	2%	8%	i	?	i	53%
CCCc1nnc(SCc2cc(=O)c3c(C)cc(C)cc3[nH]2)n1C	/	/	i	i	i	2%
COc1cccc(-n2c(SCc3cccc(C)c3)nc3c([nH]c4ccccc43)c2=O)c1	/	/	i	i	i	10%
COc1ccc(CNC(=O)c2cc3c(=O)n(Cc4cccs4)ccc3nc2C)cc1	/	/	i	18µM*	i	?
CC(=O)Nc1cccc(-c2ccnc3c2CC(C)(C(=O)Nc2cccc(C(C)=O)c2)O3)c1 (centres undefined)	-10%	15µM*	?	?	i	-16%
O=C(/C=C/c1ccco1)N1CCN(c2ccccc2)CC1	7%	-5%	i	i	i	57%
COc1cc(N)c(N)cc1OC	/	/	/	i	i	/
Cc1ccc(Nc2cc(C)nn2-c2nc(C)cc(=O)[nH]2)cc1	?	?	2µM*	1.4µM*	?	1.1µM*
Cc1cc(=O)oc2cc(OCC3CC(c4ccccc4)=NO3)ccc12 (centres undefined)	11µM*	?	i	7.3µM*	8.2µM*	18%
CCC(CC)C(=O)N(C)c1c(C)nc2c(OCc3ccccc3C(=O)OC)cccn12	-14%	-8%	i	i	i	-16%
O=C1CC(N(CCc2ccccc2)C(=S)Nc2ccccc2)C(=O)N1c1ccc(Br)cc1 (centres undefined)	16µM*	?	?	?	?	?
c1ccc(-c2cc3nc(NCC4CC4)nc(NCC4CCCCC4)c3s2)cc1	3.3µM*	4.6µM*	14µM*	?	?	?
COc1ccc2[nH]cc(C(=O)CNc3nccs3)c2c1	/	/	/	i	i	/
Cc1ccccc1-c1noc(-c2ccc(N3CCN(c4ccccc4)CC3)c([N+](=O)[O-])c2)n1	/	/	i	i	i	5%
CCC(=O)N1CCc2cc(S(=O)(=O)NC(CC(C)C)C(=O)NCc3cccc(OC)c3)ccc21 (centres undefined)	/	/	i	i	i	3%
COc1ccc(OC)c(CN2CCN(C(=O)c3cccc(S(=O)(=O)Nc4ccc(F)cc4)c3)CC2)c1	1%	-7%	i	?	15µM*	-3%
O=[N+]([O-])c1cc(Br)c(Nc2ccccc2)c([N+](=O)[O-])c1	?	3.3µM*	13µM*	?	16µM*	/
CCC1=Nc2cc(C(=O)NCc3ccco3)ccc2Sc2ccccc21	2.6µM*	5.8µM*	?	2.6µM*	?	-18%
SMILES	HT1080NT lethal	HT1080 IDH1KD tx	ATXN viability	KB-3-1 cytotox	KB-V1 MDR tox	ATXN2 expr inh
COc1ccc(-c2csc(N(CCCN(C)C)C(=O)c3ccccc3C)n2)cc1	?	?	i	i	i	?
COC(=O)Nc1ccc(S(=O)(=O)N2CCN(C)CC2)cc1	17%	15%	i	i	i	5%
COc1cc(-c2noc(C)c2/C=C/c2ccc(OC(C)=O)cc2)cc(OC)c1OC	0.37µM*	0.52µM*	?	0.73µM*	1.3µM*!	-6%
Cn1cc(/C=C/c2ccc3ccccc3n2)c2ccccc21	/	/	/	?	i	/
CN(C)c1cc2c3ccccc3ccc2c2ccccc12	/	/	/	i	i	/
COc1cccc(-c2cnc3c(NC=O)cc(-c4ccncc4)cn23)c1	-19%	-19%	i	i	?	-1%
O=C(NCCc1ccccc1)c1cc(-c2ccccc2)c(N2CCOCC2)s1	0%	-11%	i	i	i	3%
COc1cc(C2C(=O)N(C3CCCC3)CC(=O)N2Cc2ccco2)ccc1OC(C)C (centres undefined)	9%	-1%	i	i	3.7µM*	1%
CC(=O)c1ccc2c(c1)CC1(C2)Cc2cc3c(cc2C1)C(=O)CC3 (centres undefined)	?	?	?	3.7µM*	2.6µM*	11%
Cc1ccc2c(/C=C/c3c[nH]c4ccccc34)ccnc2c1C	/	/	/	16µM*	7.3µM*	/
COc1cc(CN2CCC3(CCC(CNC(=O)c4cc(C)nn4C)O3)CC2)ccc1F (centres undefined)	/	/	i	/	/	/
Cc1noc(C)c1CSCC(=O)N(C)CC(=O)Nc1ccc(Cl)c(Cl)c1	-1%	-11%	i	i	5.8µM*	-18%
Cc1nc(C(F)(F)F)c(C(=O)NC(=O)Nc2ccc(OC(F)(F)F)cc2)s1	-1%	-3%	i	i	16µM*	-7%
C=CCn1c(CCn2c3ccccc3c3ccccc32)n[nH]c1=S	1%	-5%	i	i	?	2%
O=C(NCc1ccccn1)c1cc(-c2ccc(Br)cc2)nc2ccccc12	9%	12%	i	i	2.6µM*	3%
Cc1ccc(Cn2c(=O)c3ccccc3n3c(CCC(=O)O)nnc23)cc1	13%	-3%	i	i	i	4%
CC1CC(C)CN(CCCNC(=O)c2csc3c2CCCC3)C1 (centres undefined)	-11%	-8%	i	i	16µM*	-18%
O=C(Nc1nccs1)C1Cc2ccccc2CN1S(=O)(=O)c1ccc(F)cc1 (centres undefined)	1%	-6%	i	i	i	1%
Cc1ccsc1/C=N/N=C/c1sccc1C	0%	1%	/	i	i	/
